Screening data as filed in PubChem.
Only some compounds are listed: those with a hit (about 3.5% of all), similar ones and a draw of the others.
Mtb hypoxia rep: PubChem AID 1159583. M. tuberculosis hypoxia-regulated fluorescent reporter, fluorescence. fluorescence inhibition, % (no concentration beside the values). hit rate 0.1% among 300,000; in the data active means fluorescence inhibition mostly above about 23%, no sharp cut-off; inactive means mostly below about 17%
Rv3671c protease: Rv3671c serine protease inhibitors, primary screen, biochemical, fluorescence polarization, M. tuberculosis H37Rv; P9WHR9; hit rate 0.048% among 320,000; inhibition, % at 5.96 µM; in the data active means inhibition above about 38%;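 further: extracellular domain of Rv3671c used as enzyme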
Mtb UGM inh: M. tuberculosis UGM enzyme inhibitors, primary screen, biochemical, fluorescence polarization, single point; UDP-galactopyranose mutase (Mycobacterium tuberculosis (strain ATCC 25618 / H37Rv)), …; purified UGM, fluorescence polarization probe displacement; inhibition, % at 10 µM; hit rate 0.06% among 320,000; AID 504406, 2011; in the data active means inhibition above about 10%, passing the limit was not always enough
FadD28 FP inh: inhibitors of FadD28 bisubstrate probe binding, primary screen, biochemical, fluorescence polarization, single point; hit rate 0.22% among 360,000; inhibition, % at 12.5 µM; Mycobacterium tuberculosis FadD28 fatty-acid-AMP ligase; AID 588549, 2011; in the data active means inhibition above about 8.5%, passing the limit was not always enough
FBA Mtb inh: Mtb FBA enzyme inhibitors, primary screen, biochemical, fluorescence, strain H37Rv; purified M. tuberculosis FBA, fluorescence read-out; Fructose-bisphosphate aldolase (Mycobacterium tuberculosis (strain ATCC 25618 / H37Rv)), …; hit rate 2.3% among 360,000; AID 588726, 2011; inhibition, % at 1 µM
Target sequence (P9WQA3 whole entry, looked up): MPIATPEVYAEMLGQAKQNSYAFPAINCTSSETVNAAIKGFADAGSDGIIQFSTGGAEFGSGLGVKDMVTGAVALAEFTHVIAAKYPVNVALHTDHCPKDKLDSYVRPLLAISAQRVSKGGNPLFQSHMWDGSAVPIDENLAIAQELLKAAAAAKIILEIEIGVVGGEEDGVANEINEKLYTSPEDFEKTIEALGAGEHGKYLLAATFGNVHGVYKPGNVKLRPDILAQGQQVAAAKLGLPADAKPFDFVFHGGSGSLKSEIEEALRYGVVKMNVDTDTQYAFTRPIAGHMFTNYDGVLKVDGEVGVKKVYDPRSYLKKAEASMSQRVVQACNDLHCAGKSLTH
GDH-TPI counter-1: GDH-TPI coupling enzyme inhibitors, primary screen, artefact control for M. tuberculosis FBA inhibitor project, biochemical, absorbance, full deck; GDH-TPI coupled enzyme counterscreen, NADH absorbance; inhibition, % at 4.8 µM; hit rate 1.2% among 360,000; AID 588335, 2011; in the data active means inhibition above about 30%
Mtb FBA inh conf: M. tuberculosis aldolase blockers, biochemical, fluorescence, strain H37Rv, confirmation | shares compounds with FBA Mtb inh | purified M. tuberculosis FBA, fluorescence read-out | inhibition, % at 1 µM | hit rate 78% among 5,600
GDH-TPI counter-2: GDH-TPI coupling enzyme inhibitors, artefact control for M. tuberculosis FBA inhibitor project, biochemical, fluorescence, high throughput; shares compounds with FBA Mtb inh; GDH-TPI coupled enzyme counterscreen; inhibition, % at 1 µM; hit rate 81% among 5,600; in the data active means inhibition above about 10%
GDH-TPI dose: GDH-TPI coupling enzyme inhibitors, dose response, artefact control for M. tuberculosis FBA inhibitor project, biochemical, fluorescence, IC50 | GDH-TPI coupled enzyme assay, artifact counterscreen | hit rate 79% among 170 | shares compounds with FBA Mtb inh | AID 652145, 2013 | IC50, µM; call rule not given here
Hits are given with their value; n = inactive; x = not tested or not shown; + = active, no number. Unless noted, no stated cut-off is given here; in the data, active means inhibition above about 27%; inactive means the rest.

SMILES	Mtb hypoxia rep	Rv3671c protease	Mtb UGM inh	FadD28 FP inh	FBA Mtb inh	GDH-TPI counter-1	Mtb FBA inh conf	GDH-TPI counter-2	others
O=C1c2ccccc2NC(c2cccc(F)c2)N1Cc1ccccc1 (centres undefined)	n	n	n	n	58	n	97	81
CC(C)C[C@H]1CN([C@@H](Cc2ccc(O)cc2)CN2CCC[C@@H]2CN2C(=S)NC[C@@H]2Cc2ccccc2)C(=S)N1CC1CCCCCC1	x	x	x	n	n	x	x	x
Cn1c2ccccc2c2c(C(=O)NCc3ccco3)cn(C3CCCCC3)c(=O)c21	x	n	n	n	n	n	x	x
CCCc1cc(=O)oc2c(C)c(OCC(=O)N3CCC[C@@H]3C(=O)O)ccc12	x	n	n	n	43	n	55	45
COC(=O)C1=C(C(=O)OC)C2Nc3ccccc3[C@@]23CC(C(=O)OC)N(C(C)=O)C3=N1 (some centres undefined)	n	x	x	x	x	x	x	x
O=c1c2c(nc3n1CCCCC3)-c1ccccc1CC21CCCCC1	n	n	n	n	n	n	x	x
Cc1cc(C)cc(N2Cc3ccccc3C2)c1	n	n	n	n	n	n	x	x
Cc1ccc(C2Nc3ccccc3C(=O)N2Cc2ccco2)cc1 (centres undefined)	n	n	n	n	43	n	86	56
O=C(NN1C(=O)c2ccccc2NC1c1ccco1)c1ccc(Br)cc1 (centres undefined)	n	n	n	n	n	n	x	x
Cc1cc(C)nc(NN=Cc2cccc(Cl)c2)n1	n	x	x	x	x	x	x	x
CCOC(=O)N(NC(=O)C(O)(C(C)C)C(C)C)c1ccccc1	n	n	n	n	101.3	n	47.5	55.1
Cc1ccc(C=NNC(=O)Cc2c(F)cccc2Cl)s1	n	x	x	x	x	x	x	x
N#Cc1nc(Cc2ccccc2)oc1NCc1ccccc1	n	n	n	n	n	n	x	x
CCCOc1c(Br)cc(C2C3=C(CCCC3=O)N(CC)C3=C2C(=O)CCC3)cc1OC	n	n	n	n	31	n	30	35
COc1ccc(C(=O)COc2ccc3ccc(=O)oc3c2)cc1	n	n	n	n	n	n	x	x
COc1ccc2[nH]c(C(=O)NCCCn3ccnc3)cc2c1	n	n	n	n	86.0	n	125.1	90.1
CNC(=O)C1(C)Cc2c(-c3ccc4c(c3)OCO4)ccnc2O1 (centres undefined)	x	x	x	n	49.1	n	+	+
O=C(Cc1cccc2ccccc12)NN=C1CCCc2ccccc21	n	x	x	x	x	x	x	x
O=C(Nc1ccccc1F)c1coc(=O)c(Br)c1	n	n	n	n	107	n	x	+
Cn1c(=O)c2nc(-c3ccccc3)oc2c2ccccc21	n	n	n	n	99	n	91	60
CCOC(=O)Nc1nnc(-c2cccc(OC)c2)s1	n	n	n	n	98	n	+	178
CC(=NNC(=O)c1c(Br)cnn1C)c1ccc(NC(=O)c2ccc(F)cc2)cc1	n	x	x	x	x	x	x	x
Cc1ccccc1C(=O)N1CCN(c2ccc(N3CCOCC3)nn2)CC1	n	n	n	n	37	n	56	43
COc1ccc(CNC(=O)C2(C)Cc3c(-c4ccc5c(c4)OCO5)ccnc3O2)cc1OC (centres undefined)	x	x	x	n	33.1	n	113.8	83.6
COc1ccccc1-c1nc(C(=O)NCC2CCCO2)cc2c1[nH]c1ccccc12 (centres undefined)	x	n	n	n	n	n	x	x
SMILES	Mtb hypoxia rep	Rv3671c protease	Mtb UGM inh	FadD28 FP inh	FBA Mtb inh	GDH-TPI counter-1	Mtb FBA inh conf	GDH-TPI counter-2	others
CCc1nnc(NC(=O)Cc2ccc(OC)cc2)s1	n	n	n	n	n	n	x	x
CCOC(=O)Cn1cc(Cn2c3ccccc3c(=O)n2C(C)C)nn1	x	x	x	n	69	x	n	n
CN(C)CCCOc1ccc(-c2ccc3nncn3c2)cn1	x	x	x	n	n	n	x	x
O=C(COc1ccccc1)NN=Cc1ccc(O[C@@H]2O[C@H](CO)[C@@H](O)[C@H](O)[C@H]2O)cc1	n	x	x	x	x	x	x	x
CCOc1ccc2oc(-c3ccccc3)c(C(=O)N3CCN(CCO)CC3)c2c1	x	x	x	n	41.9	n	93.2	89.7
O=C(NCCCN1CCCC1)c1ccc2c(c1)N(Cc1ccccc1)CCS2	n	n	n	n	96	n	153	147
C=CCNC(=O)C(C#N)c1nc2ccccc2nc1N1CCCCCC1 (centres undefined)	n	n	n	n	41	n	+	+
COc1ccc(C=Nn2cnnc2)cc1Br	n	x	x	x	x	x	x	x
O=C(O)C1CC=C(Cl)CC1C(=O)NC1CCCCC1 (centres undefined)	n	n	n	n	28	n	160	108
c1ccc(-c2nnc(-c3ccco3)o2)cc1	n	n	n	n	41.9	n	64.3	49.0
CCCN1C(=O)c2ccccc2NC1c1cc(OC)c(OC)c(OC)c1 (centres undefined)	x	n	n	n	71	n	137	114
CC1CN(C(C)CO)C(=O)c2cccc(NS(=O)(=O)c3cccs3)c2OC1CN(C)C(=O)Nc1ccc(C(F)(F)F)cc1 (centres undefined)	n	x	x	x	x	x	x	x
CC(=NNS(=O)(=O)c1ccc(C)cc1)c1c(O)c2ccccc2oc1=O	n	x	x	x	x	x	x	x
CCn1cc(C(=O)O)c(=O)c2cc(F)c(N3CCN(S(=O)(=O)c4ccc(NC(C)=O)cc4)CC3)cc21	x	n	n	n	50	n	n	n
COc1ccc2[nH]c(=O)c(C(=O)O)cc2c1	n	n	n	n	52.6	n	65.5	61.0
COc1ccc(-c2nc3n(c(=O)c2C#N)CCS3)cc1	n	n	n	n	28.1	n	32.4	27.9
O=[N+]([O-])c1ccc2c(c1)nc1n2CCSC1	n	n	n	n	34.6	n	n	n
N#Cc1c(-c2ccc(Br)cc2)cc(-c2cccnc2)nc1N	n	n	n	n	29	n	n	n	GDH-TPI dose=n
N=c1c(S(=O)(=O)c2ccccc2)cc2c(=O)n3ccccc3nc2n1CCCN1CCOCC1	n	n	n	n	51.9	n	48.1	38.2
CCOC(=O)N1CCN(C(=O)c2cn(CC(C)C)c(=O)c3c2c2ccccc2n3C)CC1	n	n	n	n	31	n	50	47
Cc1ccc2oc(=O)cc(CN3CC(C)OC(C)C3)c2c1 (centres undefined)	n	n	n	n	n	n	x	x
CC(=O)Nc1cc(-c2cccc(F)c2)cn2c(-c3ccc(S(C)(=O)=O)cc3)cnc12	x	x	x	n	70.7	n	+	+
